# Reference: PubChem BioAssay (EPA / NIEHS)
# Records with an inconclusive call do not appear. Calls of active or inactive are those of the source. Rule for the calls: active = hit-call score of the fitted dose curve at least 0.9, where 1 is the maximum; inconclusive = response in the unintended direction; inactive = score below 0.9.
# Test system: Sodium/Iodide Symporter (NIS), SLC5A5 (gene 6528)
# Test: CPHEA_Stoker_NIS_Inhibition_RAIU: CPHEA's Radioactive Iodide Uptake (RAIU) Assay for Sodium/Iodide Symporter (NIS) Inhibition, Stoker and Laws Labs (AID 2283841)
# Method in brief: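 Iodide uptake through human NIS is measured in an engineered HEK293T line. Cells take up 125I (329pM final) for 2 hours at room temperature alongside chemicals at 0.001–100uM. Retained radioactivity is counted, and the signal is expressed against DMSO controls.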
SMILES,AC50,outcome
O=S(=O)(Cl)C(F)(F)C(F)(F)C(F)(F)C(F)(F)C(F)(F)C(F)(F)C(F)(F)C(F)(F)F,16.9 µM (active),–
OCC(O)CC(F)(F)C(F)(F)C(F)(F)C(F)(F)C(F)(F)C(F)(F)C(F)(F)C(F)(F)F (stereo unspecified),–,inactive
O=C(c1ccccc1)c1ccc(O)cc1O,–,inactive
FC(F)(F)C(F)(F)C(F)(F)C(F)(F)C(F)(F)C(F)(F)C(F)(F)CCI,3.31 µM (active),–
O=C(O)CCC(F)(F)C(F)(F)C(F)(F)C(F)(F)C(F)(F)C(F)(F)C(F)(F)F,–,inactive
OCCCC(F)(F)C(F)(F)C(F)(F)C(F)(F)C(F)(F)C(F)(F)C(F)(F)C(F)(F)F,–,inactive
CCC(Cc1c(I)cc(I)c(N)c1I)C(=O)O (stereo unspecified),–,inactive
CCc1cc(Cc2cc(CC)c(N)c(CC)c2)cc(CC)c1N,20 µM (active),–
OCC(F)(F)C(F)(F)C(F)(F)C(F)(F)C(F)(F)C(F)(F)C(F)(F)C(F)(F)CO,18.3 µM (active),–
CC(C)Nc1ccc(NC(C)C)c2c1C(=O)c1ccccc1C2=O,–,inactive
COCCOCCC[Si](C)(O[Si](C)(C)C)O[Si](C)(C)C,19.4 µM (active),–
CCCCCCCCCc1ccc(OCCO)cc1,7.03 µM (active),–
CCN=C1C=CC(=C(c2ccc(N(CC)CC)cc2)c2ccc(N(CC)CC)cc2)c2ccccc21,0.553 µM (active),–
CCCCCCCCCCCCCC[P+](CCCC)(CCCC)CCCC,9.92 µM (active),–
O=C(F)C1(F)C(F)(F)C(F)(F)C(F)(F)C(F)(F)C1(F)F,–,inactive
OCC(F)(F)C(F)(F)C(F)(F)C(F)(F)C(F)(F)C(F)(F)CO,–,inactive
